The structures appear in SMILES notation. Values without a mark were called inactive. Inconclusive results are not listed. Calls of active or inactive are those of the source. Unless noted, calls follow the shape of the dose curve; as a rule, active = well fitted curve in the direction sought with a large enough effect in the repeat runs; inconclusive = weak or mixed curves; inactive = no such curve, though single readings can be large; an effect the other way counts as inactive or inconclusive.

Test [1] can be described thus: qHTS assay to identify small molecule agonists of the TGF-beta/Smad signaling pathway - cell viability counter screen (AID 1346829). Also: top concentration of the series differs between compounds; nearly all actives have a fitted effect of over 45% in size. In outline:
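Same-well cytotoxicity: CellTiter-Glo added after the 2 hr room-temperature beta-lactamase substrate step, luminescence measured 30 min later; cells had 5 hr of compound at 37 C.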
On the technique in general: In qHTS, concentration-response curves come from the screen itself.

Test [2] can be described thus: qHTS assay to identify small molecule agonists of the TGF-beta/Smad signaling pathway (AID 1346859; active = well fitted activation curve with a large enough effect in the signal ratio in the repeat runs, not every such curve was filed as active; the % refers to the signal ratio; also: series mostly up to about 77 µM). An outline of the steps: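 HEK 293T cells stably carrying a beta-lactamase reporter driven by the Smad binding element were seeded overnight, exposed to DMSO-dissolved compounds for 5 hr at 37 C, 5% CO2, then loaded with FRET substrate for 2 hr at room temperature.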

Test [3] deals with Thyrotropin-releasing hormone receptor (Homo sapiens) (UniProt P34981). Briefly: qHTS assay to identify small molecule antagonists of the thyrotropin-releasing hormone receptor (TRHR) signaling pathway (AID 1346877; active = well fitted inhibition curve with a large enough effect in the repeat runs, not every such curve was filed as active; also: series mostly up to about 51 µM). An outline of the steps: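 Antagonism is measured as suppression of the calcium response to 1 nM TRH in TRHR-HEK293 cells that have been dye-loaded for 2 h at 37 °C after overnight plating. Each compound is tested at 15 concentrations in triplicate.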
Sequence of Thyrotropin-releasing hormone receptor (Homo sapiens) (P34981 whole entry, looked up): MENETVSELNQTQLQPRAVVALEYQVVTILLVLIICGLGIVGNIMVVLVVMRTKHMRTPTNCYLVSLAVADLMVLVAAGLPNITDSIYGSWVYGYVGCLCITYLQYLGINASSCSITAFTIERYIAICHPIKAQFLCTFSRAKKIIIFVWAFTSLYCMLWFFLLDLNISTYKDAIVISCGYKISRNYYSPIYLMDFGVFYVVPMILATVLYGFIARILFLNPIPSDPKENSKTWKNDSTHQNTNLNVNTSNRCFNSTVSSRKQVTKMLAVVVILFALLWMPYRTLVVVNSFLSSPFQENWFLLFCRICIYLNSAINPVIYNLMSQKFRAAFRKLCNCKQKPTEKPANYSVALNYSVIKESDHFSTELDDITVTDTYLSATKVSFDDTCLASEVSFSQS

The target is the same in test [4]. Briefly: qHTS assay to identify small molecule agonists of the thyrotropin-releasing hormone receptor (TRHR) signaling pathway (AID 1346891; calls by dose curve; also: series mostly up to about 58 µM). In outline:
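TRHR-expressing HEK293 cells were plated 18 h at 37 °C/5% CO2, loaded with calcium dye 2 h at 37 °C, then given compound in DMSO; fluorescence was read kinetically for 3 min at 1 s intervals.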

Test [5] is described as follows: Human pregnane X receptor (PXR) small molecule agonists, qHTS cell viability counter screen (AID 1346977). Also: nearly all actives have a fitted effect of over 50% in size. An outline of the steps:
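PXR-Luc HepG2 cells in medium with 5% charcoal-stripped FBS were pre-incubated 5hr, then exposed to compounds for 24hr at 37C. Viability was read in the same wells by CellTiter-Fluor fluorescence, reagent added after 23hr with a 1hr incubation.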

Test [6] is described as follows: Caspase-3/7 induction in HepG2 cells by small molecules, qHTS assay (AID 1346978). Also: nearly all actives have a fitted effect of over 15% in size. An outline of the steps: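 Wild-type HepG2 cells (2,000/well) were settled 5 h at 37 C, 5% CO2, then exposed to compounds in DMSO for 17 h. Caspase-3/7 activity was read by luminescence 30 min after adding Caspase-Glo 3/7 reagent at room temperature.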
The nature of test [7]: Caspase-3/7 induction in CHO-K1 cells by small molecules, qHTS assay (AID 1346980). Also: nearly all actives have a fitted effect of over 15% in size. In outline: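 Wild-type cells were seeded at 1,500 per well and settled 5 hr at 37 C, 5% CO2, then exposed to DMSO-dissolved compounds for 17 hr. Caspase-Glo 3/7 reagent was added, and luminescence was read after 30min at room temperature.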
Test [8] is described as follows: Caspase-3/7 induction in HepG2 cells by small molecules, qHTS cell viability counter screen (AID 1346981). Also: series mostly up to about 92 µM; nearly all actives have a fitted effect of over 30% in size. In outline: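 Cell viability is measured as a cytotoxicity counter screen alongside the Caspase-Glo 3/7 readout in identical wells. Wild-type HepG2 cells are treated with test compounds for 16 hr at 37 C before CellTiter-Fluor addition and a 1-hr incubation.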

Test [9] concerns the target Cytochrome P450 2D6 (Homo sapiens) (UniProt P10635). Briefly: Cytochrome P450 Family 2 Subfamily D Member 6 (CYP2D6) small molecule antagonists: luciferase reporter qHTS assay (AID 1671196). Also: nearly all actives have a fitted effect of over 50% in size. Also: potency is read from the fitted curve at half-maximal effect. In outline: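 Enzyme and proluciferin substrate were first combined with test chemical for 10 min at room temperature. Adding NADPH regeneration solution started a 1 h reaction, stopped with luciferin detection reagent and read by luminescence 20 min later.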

Test [10] addresses Cytochrome P450 2C19 (Homo sapiens) (UniProt P33261). Briefly: Cytochrome P450 Family 2 Subfamily C Member 19 (CYP2C19) small molecule antagonists: luciferase reporter qHTS assay (AID 1671197). Also: series mostly up to about 120 µM; nearly all actives have a fitted effect of over 65% in size. An outline of the steps: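 Quantitative high-throughput screen of the Tox21 library using CYP2C19 with proluciferin substrate. Reaction: NADPH regeneration, 37C, 1 h, after 10 min compound preincubation at room temperature. Readout: luminescence.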

Test [11] has as its target Cytochrome P450 2C9 (Homo sapiens) (UniProt P11712). Description: Cytochrome P450 Family 2 Subfamily C Member 9 (CYP2C9) small molecule antagonists: luciferase reporter qHTS assay (AID 1671198). Also: nearly all actives have a fitted effect of over 50% in size. Also: potency is read from the fitted curve at half-maximal effect. An outline of the steps:
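CYP2C9 activity was measured with a P450-Glo proluciferin substrate. Enzyme–substrate mix was held with compound for 10 min at room temperature, then NADPH regeneration solution was added for 1 h at 37C. Luciferin product was read as luminescence.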
(Reporter assays use an easily measured gene product as a stand-in for the process of interest.)

Test [12] addresses Cytochrome P450 1A2 (Homo sapiens) (UniProt P05177). Description: Cytochrome P450 Family 1 Subfamily A Member 2 (CYP1A2) small molecule antagonists: luciferase reporter qHTS assay (AID 1671199). Also: nearly all actives have a fitted effect of over 50% in size. Also: potency is read from the fitted curve at half-maximal effect. In outline: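 Compounds were incubated with CYP1A2 and a luminogenic proluciferin substrate for 10 min at room temperature before the reaction was started with NADPH regeneration solution. After 1 h, detection reagent was added and light output, proportional to CYP activity, was recorded.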

Test [13] addresses Voltage-gated inwardly rectifying potassium channel KCNH2 (Homo sapiens) (UniProt Q12809). Description: Human Ether-a-go-go-Related Gene (hERG) channel small molecule antagonists: fluorescence cell-based qHTS assay (AID 1671200). An outline of the steps: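 U2OS cells expressing the channel were plated at 1000 cells/well, incubated overnight at 37 C, then loaded with FluxOR II thallium-sensitive dye for 1 h at room temperature in the dark, with a further 10 min at room temperature before stimulation.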

For test [14], the target named is Cytochrome P450 3A4 (Homo sapiens) (UniProt P08684). Description: Cytochrome P450 Family 3 Subfamily A Member 4 (CYP3A4) small molecule antagonists: luciferase reporter qHTS assay (AID 1671201). An outline of the steps:
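P450-Glo CYP3A4 system with proluciferin substrate; compounds preincubated 10 min RT with enzyme-substrate mix, then NADPH regeneration added for 1 h RT. Detection reagent 20 min, luminescence read as relative luminescence units.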

Test [15] concerns the target Nuclear receptor subfamily 1 group I member 2 (Homo sapiens) (UniProt O75469). Description: Human pregnane X receptor (PXR) small molecule agonists, qHTS assay (AID 1346982). Also: nearly all actives have a fitted effect of over 35% in size. Also: potency is read from the fitted curve at half-maximal effect. An outline of the steps:
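Cells: HepG2 stably carrying PXR-Luc. Medium held 5% charcoal-stripped FBS. Compounds in DMSO added after 5 hr plating, incubated 24 hr, then luminescence quantified with ONE-Glo.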

Test [16] concerns the target Nuclear receptor subfamily 1 group I member 2 (Rattus norvegicus) (UniProt Q9R1A7). Briefly: Rat pregnane X receptor (rPXR) activation by small molecules, qHTS assay (AID 1346983). Also: nearly all actives have a fitted effect of over 20% in size. Particulars: rPXR luciferase reporter cells, One-Glo luminescence, 24 h; max activation: hits give high values. In outline:
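Cell-based rPXR luciferase reporter assay, 2,000 cells per well, rested 5hr at 37 C before compound addition in DMSO, then 24 hr at 37 C. One-Glo reagent was added and luminescence read after 30 min at room temperature.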

Test [17] has as its target Nuclear receptor subfamily 1 group I member 2 (Homo sapiens) (UniProt O75469). Description: CYP3A4 induction through human pregnane X receptor (PXR) by small molecules, qHTS assay (AID 1346984). Also: nearly all actives have a fitted effect of over 40% in size. An outline of the steps: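 Quantitative HTS in DPX-2 cells, i.e. HepG2 transfected with PXR response element and CYP3A4-promoter luciferase. Compounds in DMSO incubated 24hr at 37C; then P450-Glo CYP3A4 substrate, 3uM final, 3hr; One-Glo luminescence.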
% is scaled to controls: 0 for no effect and ±100 for the full control effect.

Sequence of Voltage-gated inwardly rectifying potassium channel KCNH2 (Homo sapiens) (Q12809 whole entry, looked up): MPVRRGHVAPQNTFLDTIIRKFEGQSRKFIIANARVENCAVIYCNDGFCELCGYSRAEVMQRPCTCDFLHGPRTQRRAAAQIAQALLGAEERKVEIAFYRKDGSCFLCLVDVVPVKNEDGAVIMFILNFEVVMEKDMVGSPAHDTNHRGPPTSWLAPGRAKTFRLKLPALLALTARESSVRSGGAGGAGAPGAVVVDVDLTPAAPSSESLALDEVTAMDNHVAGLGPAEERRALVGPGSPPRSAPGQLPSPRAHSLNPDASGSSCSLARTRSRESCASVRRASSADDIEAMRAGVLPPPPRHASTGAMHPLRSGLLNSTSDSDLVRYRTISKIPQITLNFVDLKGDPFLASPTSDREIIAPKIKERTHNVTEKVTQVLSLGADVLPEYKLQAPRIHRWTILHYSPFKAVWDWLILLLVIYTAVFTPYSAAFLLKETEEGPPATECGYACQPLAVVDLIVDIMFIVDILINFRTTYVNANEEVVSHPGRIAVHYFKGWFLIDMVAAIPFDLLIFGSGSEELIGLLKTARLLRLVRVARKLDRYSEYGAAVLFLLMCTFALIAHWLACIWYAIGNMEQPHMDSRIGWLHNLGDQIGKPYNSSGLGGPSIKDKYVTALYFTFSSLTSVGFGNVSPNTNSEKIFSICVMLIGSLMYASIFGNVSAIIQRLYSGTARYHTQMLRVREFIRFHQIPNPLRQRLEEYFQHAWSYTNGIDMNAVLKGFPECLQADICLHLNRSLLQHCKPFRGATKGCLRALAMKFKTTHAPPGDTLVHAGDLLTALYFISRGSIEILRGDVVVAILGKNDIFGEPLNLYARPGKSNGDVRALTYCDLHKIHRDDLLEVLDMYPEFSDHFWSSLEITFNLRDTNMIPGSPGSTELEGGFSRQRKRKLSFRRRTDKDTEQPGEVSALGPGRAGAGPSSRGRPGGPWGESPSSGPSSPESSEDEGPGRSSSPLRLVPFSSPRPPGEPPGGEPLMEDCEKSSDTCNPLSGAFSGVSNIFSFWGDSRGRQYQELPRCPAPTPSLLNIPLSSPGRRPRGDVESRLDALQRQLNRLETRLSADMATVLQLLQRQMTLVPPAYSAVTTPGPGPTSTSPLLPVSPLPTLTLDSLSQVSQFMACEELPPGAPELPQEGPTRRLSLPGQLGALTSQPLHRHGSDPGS
Sequence of Cytochrome P450 2C9 (Homo sapiens) (P11712 whole entry, looked up): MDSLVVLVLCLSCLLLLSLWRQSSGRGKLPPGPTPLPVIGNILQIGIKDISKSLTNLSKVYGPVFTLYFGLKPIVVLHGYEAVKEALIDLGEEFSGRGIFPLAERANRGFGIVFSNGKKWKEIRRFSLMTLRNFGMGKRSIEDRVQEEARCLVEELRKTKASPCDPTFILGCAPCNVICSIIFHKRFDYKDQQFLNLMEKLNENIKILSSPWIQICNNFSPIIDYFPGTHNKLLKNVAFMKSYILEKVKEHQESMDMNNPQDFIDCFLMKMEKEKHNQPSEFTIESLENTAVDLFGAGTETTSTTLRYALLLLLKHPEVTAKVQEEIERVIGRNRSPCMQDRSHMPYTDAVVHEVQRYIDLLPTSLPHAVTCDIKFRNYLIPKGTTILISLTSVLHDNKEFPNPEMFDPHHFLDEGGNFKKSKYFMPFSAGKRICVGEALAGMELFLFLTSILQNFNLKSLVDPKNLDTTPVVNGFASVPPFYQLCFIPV
Sequence of Nuclear receptor subfamily 1 group I member 2 (Homo sapiens) (O75469 whole entry, looked up): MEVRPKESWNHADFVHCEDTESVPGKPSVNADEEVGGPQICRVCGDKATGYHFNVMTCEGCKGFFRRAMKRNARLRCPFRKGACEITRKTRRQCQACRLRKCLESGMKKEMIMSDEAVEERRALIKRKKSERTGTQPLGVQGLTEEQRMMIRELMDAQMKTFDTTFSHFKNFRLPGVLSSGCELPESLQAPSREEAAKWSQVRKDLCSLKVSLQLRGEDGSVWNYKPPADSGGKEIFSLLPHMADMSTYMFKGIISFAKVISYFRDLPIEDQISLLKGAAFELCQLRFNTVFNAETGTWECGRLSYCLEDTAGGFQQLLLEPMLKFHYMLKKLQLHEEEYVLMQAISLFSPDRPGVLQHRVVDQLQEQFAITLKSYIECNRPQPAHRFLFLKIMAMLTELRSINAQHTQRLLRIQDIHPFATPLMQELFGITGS
Sequence of Cytochrome P450 2D6 (Homo sapiens) (P10635 whole entry, looked up): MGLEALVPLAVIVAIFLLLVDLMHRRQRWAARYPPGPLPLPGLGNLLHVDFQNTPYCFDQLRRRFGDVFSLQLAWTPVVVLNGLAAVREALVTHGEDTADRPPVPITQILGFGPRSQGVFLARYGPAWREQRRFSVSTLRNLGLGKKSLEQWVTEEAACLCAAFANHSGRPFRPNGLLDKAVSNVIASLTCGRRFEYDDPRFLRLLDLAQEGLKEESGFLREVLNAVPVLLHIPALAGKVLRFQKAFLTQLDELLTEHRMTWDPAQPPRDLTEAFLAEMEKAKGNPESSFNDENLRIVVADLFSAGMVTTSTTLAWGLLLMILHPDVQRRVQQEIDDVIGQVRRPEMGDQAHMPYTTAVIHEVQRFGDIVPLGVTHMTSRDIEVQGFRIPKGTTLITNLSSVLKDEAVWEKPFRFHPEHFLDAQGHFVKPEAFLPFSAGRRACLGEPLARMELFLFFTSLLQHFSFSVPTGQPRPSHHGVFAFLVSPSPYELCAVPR
Sequence of Cytochrome P450 2C19 (Homo sapiens) (P33261 whole entry, looked up): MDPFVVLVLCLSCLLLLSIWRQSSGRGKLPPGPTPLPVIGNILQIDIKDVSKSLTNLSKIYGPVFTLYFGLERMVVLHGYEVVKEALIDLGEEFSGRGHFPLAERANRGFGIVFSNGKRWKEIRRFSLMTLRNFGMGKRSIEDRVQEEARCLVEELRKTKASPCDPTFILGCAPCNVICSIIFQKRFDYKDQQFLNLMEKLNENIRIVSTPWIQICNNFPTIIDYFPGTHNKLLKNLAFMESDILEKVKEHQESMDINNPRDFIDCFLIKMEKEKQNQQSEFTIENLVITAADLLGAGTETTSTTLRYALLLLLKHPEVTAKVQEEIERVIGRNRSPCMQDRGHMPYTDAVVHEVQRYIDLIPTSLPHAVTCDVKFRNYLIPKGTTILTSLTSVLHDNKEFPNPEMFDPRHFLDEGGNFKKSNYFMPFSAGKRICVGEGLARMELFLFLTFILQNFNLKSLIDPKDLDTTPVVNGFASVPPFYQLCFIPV
Sequence of Cytochrome P450 3A4 (Homo sapiens) (P08684 whole entry, looked up): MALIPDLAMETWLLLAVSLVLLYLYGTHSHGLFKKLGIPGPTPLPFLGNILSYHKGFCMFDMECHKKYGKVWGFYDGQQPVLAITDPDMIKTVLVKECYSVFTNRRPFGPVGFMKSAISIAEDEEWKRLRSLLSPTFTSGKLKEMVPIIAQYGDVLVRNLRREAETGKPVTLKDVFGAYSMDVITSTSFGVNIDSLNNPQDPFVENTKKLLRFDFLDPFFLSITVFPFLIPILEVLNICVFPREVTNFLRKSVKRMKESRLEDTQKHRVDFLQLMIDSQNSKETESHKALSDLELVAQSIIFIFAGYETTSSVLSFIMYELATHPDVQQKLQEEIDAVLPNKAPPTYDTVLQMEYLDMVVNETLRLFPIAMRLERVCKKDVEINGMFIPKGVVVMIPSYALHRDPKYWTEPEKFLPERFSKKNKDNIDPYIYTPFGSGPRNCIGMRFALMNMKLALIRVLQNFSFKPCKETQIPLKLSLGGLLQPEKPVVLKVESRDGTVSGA
Sequence of Cytochrome P450 1A2 (Homo sapiens) (P05177 whole entry, looked up): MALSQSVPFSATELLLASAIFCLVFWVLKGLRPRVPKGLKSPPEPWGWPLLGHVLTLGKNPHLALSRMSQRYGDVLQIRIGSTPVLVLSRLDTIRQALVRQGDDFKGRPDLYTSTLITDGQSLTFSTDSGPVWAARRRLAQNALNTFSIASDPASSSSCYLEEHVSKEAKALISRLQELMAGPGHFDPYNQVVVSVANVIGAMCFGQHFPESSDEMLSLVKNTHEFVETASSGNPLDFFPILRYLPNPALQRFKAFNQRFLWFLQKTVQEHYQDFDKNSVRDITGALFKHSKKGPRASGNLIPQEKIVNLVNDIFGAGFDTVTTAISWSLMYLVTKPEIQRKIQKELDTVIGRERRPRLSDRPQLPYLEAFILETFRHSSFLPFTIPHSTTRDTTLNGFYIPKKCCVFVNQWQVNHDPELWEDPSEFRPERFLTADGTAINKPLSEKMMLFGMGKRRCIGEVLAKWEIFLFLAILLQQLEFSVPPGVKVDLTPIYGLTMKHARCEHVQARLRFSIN
Sequence of Nuclear receptor subfamily 1 group I member 2 (Rattus norvegicus) (Q9R1A7 whole entry, looked up): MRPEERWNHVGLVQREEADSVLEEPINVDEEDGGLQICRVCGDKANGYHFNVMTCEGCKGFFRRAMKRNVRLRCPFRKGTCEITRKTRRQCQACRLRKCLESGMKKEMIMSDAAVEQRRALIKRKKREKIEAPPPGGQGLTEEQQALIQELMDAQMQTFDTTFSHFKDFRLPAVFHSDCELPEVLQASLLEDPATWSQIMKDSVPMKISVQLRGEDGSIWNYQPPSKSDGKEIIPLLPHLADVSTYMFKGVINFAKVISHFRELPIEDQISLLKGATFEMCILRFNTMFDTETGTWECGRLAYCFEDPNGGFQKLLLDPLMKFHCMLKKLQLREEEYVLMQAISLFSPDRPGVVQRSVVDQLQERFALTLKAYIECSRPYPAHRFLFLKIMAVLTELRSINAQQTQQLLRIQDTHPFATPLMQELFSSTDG

Regarding `c1ccccc1`, the call in test [1], in test [2], in [3], in test [4], in test [6] and in test [7] was inactive. Moreover, the Potency result in [5], in test [8], in [9], in test [10], in test [11] and in test [12] was “inactive” throughout. In addition, the Potency result in [13] and in [14] was “inactive” in each case.

Turning to `CCNC(=O)NCCCOc1cccc(CN2CCCCC2)c1`, the result in test [1], in [2], in test [3], in test [4], in [6] and in test [7] was inactive. In addition, the Potency entry in [5], in test [8], in [10], in test [12] and in [13] was “inactive” throughout. Moreover, the results for the Potency in [15] and in test [9] were 29.8 µM (active) and 13.8 µM (active), respectively.

Consider `CCCCC(CC)C(=O)OC(C)C` (stereo not drawn), for which the compound was classed as inactive in test [1], in test [2], in [3], in [4], in [6] and in test [7]. In addition, the Potency result in test [5], in [9], in test [10], in test [11], in [12] and in test [13] was “inactive” in each case. In test [14], the Potency result is “inactive”.

With `CCC(CO)CO`, the outcome in test [1], in test [2], in test [3], in [4], in [6] and in [7] was inactive. Besides, the Potency entry in test [5], in test [8], in [9], in test [10], in [13] and in test [14] was “inactive” throughout.

`C=C(C)C(=O)OCCCCCCOC(=O)C(=C)C`: the compound was classed as inactive in test [1], in test [2], in [3], in test [4], in test [6] and in [7]. Also, the Potency result in test [5], in [8], in [15], in test [9], in [13] and in [14] was “inactive” throughout. Also, the Potency in [11] is 35.6 µM (active); in [12] it was 39.9 µM (active).

As to `Cc1ccc(S(=O)(=O)NC(=O)NC2CCCCCCC2)cc1`, the compound was called inactive in test [1], in test [2], in test [3], in [4], in test [6] and in [7]. In addition, the compound was called inactive in test [17]. The Potency result in test [5], in [15], in test [9], in [12], in test [13] and in test [14] was “inactive” each time. Further, the max activation in [16] was -1.92%. For the same compound, the Potency in test [11] is 11 µM (active).

For the compound `O=C(O)c1ccccc1C(=O)OCc1ccccc1`, the outcome in test [1], in test [2], in test [3], in test [4], in test [6] and in test [7] was inactive. Also, the Potency entry in test [5], in test [8], in test [10], in test [12], in [13] and in test [14] was “inactive” each time.
